# PubChem BioAssay (NCATS)
# Records with an inconclusive call do not appear. Entries that show only a call come without a potency. The source made the active and inactive calls. Unless noted, calls follow the shape of the dose curve; as a rule, active = well fitted curve in the direction sought with a large enough effect in the repeat runs; inconclusive = weak or mixed curves; inactive = no such curve, though single readings can be large; an effect the other way counts as inactive or inconclusive.
# Test system: not listed separately
# Test: Primary qHTS for small molecule stabilizers of the endoplasmic reticulum resident proteome: Secreted ER Calcium Modulated Protein (SERCaMP) assay (AID 1508630; active = well fitted curve in the direction sought with a large enough effect; an effect the other way counts as inactive or inconclusive)
# Details: SH-SY5Y GLuc-SERCaMP (Gaussia luciferase released on ER calcium loss) secretion, thapsigargin, luminescence; series mostly up to 38.4 µM
# Outline: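 GLuc-SERCaMP-expressing SH-SY5Y cells, pretreated 16 h with compound, are challenged with thapsigargin to empty ER calcium stores; after 4 h, coelenterazine is added directly to the medium and luminescence is imaged.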
row,SMILES,Potency
1,CCCCCCCCCCOCC(O)CN (stereo unspecified),inactive
2,C[n+]1c2cc(N)ccc2cc2ccc(N)cc21 (tested in a mixture with another compound),inactive
3,COc1cccc2c1C(=O)c1c(O)c3c(c(O)c1C2=O)C[C@@](O)(C(=O)CO)C[C@@H]3O[C@H]1C[C@H](N)[C@H](O)[C@H](C)O1,inactive
4,CC(C)=CCC1C(=O)N(c2ccccc2)N(c2ccccc2)C1=O,inactive
5,Oc1ccc(Cl)cc1Sc1cc(Cl)ccc1O,inactive
6,O=C(CCCN1CCC(O)(c2ccc(Br)cc2)CC1)c1ccc(F)cc1,inactive
7,C=C(CC)C(=O)c1ccc(OCC(=O)O)c(Cl)c1Cl,inactive
8,CC(C)(C)CC(C)(C)c1ccc(O)c(Cc2ccc(Cl)cc2Cl)c1,inactive
9,Nc1ccc(C(=O)Nc2ccccc2N)cc1,inactive
10,C[C@]12CC[C@@H]3c4ccc(O)cc4CC[C@H]3[C@@H]1CC[C@@H]2O,inactive

# Test system: not listed separately
# Test: A High-Content qHTS Against Drug Library for the Identification of Small Molecules that Inhibit DYT1 Early Onset Primary Dystonia-Associated Cell Pathology (AID 1645839; calls by dose curve; also: potency is read from the fitted curve at half-maximal effect)
# Details: HEK293 Flp-In EGFP-delE TorsinA, punctate imaging, 48 h; series mostly up to 46.1 µM
# Outline: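 In this high-content image screen, delE TorsinA mislocalization in inducible Flp-In 293 cells is scored as %pathology, with cell count serving as the counterscreen. Compound exposure lasts 48 h under tetracycline induction in reduced-serum medium.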
row,SMILES,Potency
1,CCOC(=O)c1cccc(N)c1,inactive
2,COC1=CC(=O)C[C@@H](C)[C@]12Oc1c(Cl)c(OC)cc(OC)c1C2=O,inactive
3,Oc1ccc(Cl)c2cccnc12,inactive
4,CCC(=O)c1c(O)cc(O)cc1O,inactive
5,C[C@@H]1C[C@H]2[C@@H]3C[C@H](F)C4=CC(=O)C(Cl)=C[C@]4(C)[C@@]3(F)[C@@H](O)C[C@]2(C)[C@@]1(O)C(=O)CO,inactive
6,CC[C@@H](CO)NCCN[C@@H](CC)CO,inactive
7,Oc1cc(O)c2c(c1)O[C@H](c1ccc(O)c(O)c1)[C@H](O)C2,inactive
8,Oc1c(I)cc(Cl)c2cccnc12,5.62 µM (active)
9,CC(C)(CO)[C@@H](O)C(=O)NCCCO,inactive
10,NCCCC[C@H](N[C@@H](CCc1ccccc1)C(=O)O)C(=O)N1CCC[C@H]1C(=O)O,inactive
11,CCCCCCCCCCCCCCNCCO,inactive
12,COc1cc(C(=S)N2CCOCC2)cc(OC)c1OC,inactive
13,CC(Cc1cccc(C(F)(F)F)c1)NCCOC(=O)c1ccccc1 (stereo unspecified),inactive
14,CC(=O)N/N=C/c1ccc([N+](=O)[O-])o1,inactive
15,CC(=O)OCC(=O)[C@@]1(O)[C@H](C)C[C@H]2[C@@H]3CCC4=CC(=O)C=C[C@]4(C)[C@@]3(F)[C@@H](O)C[C@@]21C,inactive
16,OC(CCN1CCCCC1)(c1ccccc1)c1ccccc1,inactive
17,O=C(O)CCCCC(=O)O,inactive
18,CN(C)CC/C=C1\c2ccccc2Sc2ccc(Cl)cc21,12.6 µM (active)
19,C[C@]12CCC(=O)C=C1[C@@H]1C[C@@H]1[C@H]1[C@@H]3[C@@H]4C[C@@H]4[C@@]4(CCC(=O)O4)[C@@]3(C)CC[C@@H]12,inactive

# Target: Cytochrome P450 2D6 (Homo sapiens) (UniProt P10635)
# Test: Cytochrome P450 family 2 subfamily D member 6 (CYP2D6) small molecule antagonists: luciferase biochemical (cell-free) qHTS assay (AID 1645840); also: nearly all actives have a fitted effect of over 55% in size; also: potency is read from the fitted curve at half-maximal effect
# Details: P450-Glo CYP2D6 enzyme, luciferin luminescence, 1 h; series mostly up to 57.4 µM
# Outline: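 P450-Glo luminescent screen: recombinant CYP2D6 enzyme–proluciferin substrate mix preincubated with compound 10 min at room temperature, then NADPH regeneration added for 1 h at room temperature. Detection reagent added for 20 min; luciferin light read as relative luminescence units.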
# Chain of Cytochrome P450 2D6 (Homo sapiens) (P10635 whole entry, looked up): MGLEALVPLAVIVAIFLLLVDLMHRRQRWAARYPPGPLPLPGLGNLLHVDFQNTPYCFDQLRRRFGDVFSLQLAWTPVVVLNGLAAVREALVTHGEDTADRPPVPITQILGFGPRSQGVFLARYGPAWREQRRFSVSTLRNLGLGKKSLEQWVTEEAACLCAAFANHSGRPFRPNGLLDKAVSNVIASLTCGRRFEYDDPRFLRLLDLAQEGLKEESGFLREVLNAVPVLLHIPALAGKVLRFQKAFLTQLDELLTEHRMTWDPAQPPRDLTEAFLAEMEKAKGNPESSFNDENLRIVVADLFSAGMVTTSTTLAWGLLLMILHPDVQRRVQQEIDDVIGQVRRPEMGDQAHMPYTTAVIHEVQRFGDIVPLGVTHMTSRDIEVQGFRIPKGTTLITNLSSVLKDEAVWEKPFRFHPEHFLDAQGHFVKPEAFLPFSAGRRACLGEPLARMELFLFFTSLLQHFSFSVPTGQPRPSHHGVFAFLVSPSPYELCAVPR
row,SMILES,Potency
1,CCOC(=O)c1cccc(N)c1,inactive
2,CCCCCCCCCCOCC(O)CN (stereo unspecified),4.83 µM (active)
3,COC1=CC(=O)C[C@@H](C)[C@]12Oc1c(Cl)c(OC)cc(OC)c1C2=O,inactive
4,Cc1ccc(O)c2ncccc12,inactive
5,CCN(CC)C(=O)/C(C#N)=C/c1cc(O)c(O)c([N+](=O)[O-])c1,inactive
6,Oc1ccc(Cl)c2cccnc12,inactive
7,CCC(=O)c1c(O)cc(O)cc1O,24.5 µM (active)
8,NC(=NCCCCCCN=C(N)/N=C(\N)Nc1ccc(Cl)cc1)/N=C(\N)Nc1ccc(Cl)cc1,2.45 µM (active)
9,CCCCCCCCCCCCCCCC[N+](C)(C)CCN(Cc1ccc(OC)cc1)c1ncccn1,5.49 µM (active)
10,COc1ccc(CN2CCN(C(c3ccc(F)cc3)c3ccc(F)cc3)CC2)c(OC)c1OC,2.19 µM (active)
11,Oc1cc(O)c2c(c1)O[C@H](c1ccc(O)c(O)c1)[C@H](O)C2,inactive
12,CC(C)(CO)[C@@H](O)C(=O)NCCCO,inactive
13,CC(C)=CCC1C(=O)N(c2ccccc2)N(c2ccccc2)C1=O,inactive
14,NCCCC[C@H](N[C@@H](CCc1ccccc1)C(=O)O)C(=O)N1CCC[C@H]1C(=O)O,inactive
15,CCCCCCCCCCCCCCNCCO,6.17 µM (active)
16,O=c1c(-c2ccccc2)c1-c1ccccc1,inactive
17,COc1cc(C(=S)N2CCOCC2)cc(OC)c1OC,inactive
18,CC(Cc1cccc(C(F)(F)F)c1)NCCOC(=O)c1ccccc1 (stereo unspecified),0.0069 µM (active)
19,CC(=O)N/N=C/c1ccc([N+](=O)[O-])o1,15.5 µM (active)
20,Oc1ccc(Cl)cc1Sc1cc(Cl)ccc1O,12.3 µM (active)
21,CC(=O)OCC(=O)[C@@]1(O)[C@H](C)C[C@H]2[C@@H]3CCC4=CC(=O)C=C[C@]4(C)[C@@]3(F)[C@@H](O)C[C@@]21C,inactive
22,OC(CCN1CCCCC1)(c1ccccc1)c1ccccc1,0.617 µM (active)
23,CCCCCCCCCCCCCCCC[N+](C)(C)CC,0.174 µM (active)
24,CC(C)(C)CC(C)(C)c1ccc(O)c(Cc2ccc(Cl)cc2Cl)c1,19.5 µM (active)
25,Nc1ccc(C(=O)Nc2ccccc2N)cc1,inactive
26,CN(C)CC/C=C1\c2ccccc2Sc2ccc(Cl)cc21,1.23 µM (active)
27,C[C@]12CC[C@@H]3c4ccc(O)cc4CC[C@H]3[C@@H]1CC[C@@H]2O,inactive
